Records with an inconclusive call do not appear. The source made the active and inactive calls. How the source made its calls, unless noted: active means hit-call score of the fitted dose curve at least 0.9, where 1 is the maximum; inactive means score below 0.9.
Columns and labels:
[1] = target: human RAR-related Orphan Receptor beta (RORb), RORB (gene 6096) (UniProt Q92753); assay: ATG_RORb_TRANS: Attagene TRANS-FACTORIAL HepG2 Assay for human RAR-related Orphan Receptor beta (RORb) (AID 2283010; active means hit-call score of the fitted dose curve at least 0.9, where 1 is the maximum)
Sequence of human RAR-related Orphan Receptor beta (RORb), RORB (gene 6096) (Q92753 whole entry, looked up, the tested form may be a part): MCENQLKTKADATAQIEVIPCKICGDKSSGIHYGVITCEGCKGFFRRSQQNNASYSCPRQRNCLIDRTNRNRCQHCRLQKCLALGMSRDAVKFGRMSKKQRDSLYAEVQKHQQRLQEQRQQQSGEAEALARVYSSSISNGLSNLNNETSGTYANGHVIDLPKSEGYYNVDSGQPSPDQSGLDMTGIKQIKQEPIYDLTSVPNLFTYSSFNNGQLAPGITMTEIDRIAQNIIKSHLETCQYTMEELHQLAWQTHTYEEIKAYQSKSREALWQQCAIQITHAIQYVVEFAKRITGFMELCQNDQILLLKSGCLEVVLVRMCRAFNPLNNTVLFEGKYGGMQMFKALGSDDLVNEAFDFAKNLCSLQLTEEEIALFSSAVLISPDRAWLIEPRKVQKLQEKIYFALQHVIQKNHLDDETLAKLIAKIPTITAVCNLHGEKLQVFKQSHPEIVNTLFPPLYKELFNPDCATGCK
Method in brief: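 Transfect HepG2 with multiple GAL4-UAS reporter transcription units; dose chemicals for 24 h; isolate RNA, reverse-transcribe and PCR-amplify reporter sequences; label, digest and resolve fragments by capillary electrophoresis; fit increases relative to DMSO.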

[2] = target: human RAR-related Orphan Receptor gamma (RORg), RORC (gene 6097) (UniProt P51449); assay: ATG_RORg_TRANS: Attagene TRANS-FACTORIAL HepG2 Assay for human RAR-related Orphan Receptor gamma (RORg) (AID 2283011; active means hit-call score of the fitted dose curve at least 0.9, where 1 is the maximum)
Sequence of human RAR-related Orphan Receptor gamma (RORg), RORC (gene 6097) (P51449 whole entry, looked up, the tested form may be a part): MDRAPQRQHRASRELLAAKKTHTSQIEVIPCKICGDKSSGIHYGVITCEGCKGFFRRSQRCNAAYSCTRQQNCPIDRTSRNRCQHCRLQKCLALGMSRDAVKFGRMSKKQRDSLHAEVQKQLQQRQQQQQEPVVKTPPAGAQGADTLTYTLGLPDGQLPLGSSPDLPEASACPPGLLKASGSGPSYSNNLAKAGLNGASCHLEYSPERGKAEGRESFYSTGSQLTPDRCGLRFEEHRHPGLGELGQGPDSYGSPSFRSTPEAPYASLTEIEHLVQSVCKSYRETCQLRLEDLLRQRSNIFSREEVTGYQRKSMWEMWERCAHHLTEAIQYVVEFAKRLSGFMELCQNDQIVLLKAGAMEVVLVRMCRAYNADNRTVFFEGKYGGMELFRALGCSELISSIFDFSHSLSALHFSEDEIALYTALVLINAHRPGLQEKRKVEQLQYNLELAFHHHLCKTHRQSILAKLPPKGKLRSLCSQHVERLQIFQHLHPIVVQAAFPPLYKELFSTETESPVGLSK
Method in brief: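 First, HepG2 liver cells were transfected with GAL4-UAS-driven reporter constructs and the RORg-Gal4 fusion. Next, they were treated with chemical for 24 h. Finally, reporter mRNA was quantified by RT-PCR and capillary electrophoresis, with upward activity fitted against DMSO.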

[3] = target: Retinoic acid receptor RXR-alpha (Homo sapiens) (UniProt P19793); assay: ATG_RXRa_TRANS: Attagene TRANS-FACTORIAL HepG2 Assay for human Retinoid X Receptor alpha (RXRa) (AID 2283012; active means hit-call score of the fitted dose curve at least 0.9, where 1 is the maximum)
Sequence of Retinoic acid receptor RXR-alpha (Homo sapiens) (P19793 whole entry, looked up, the tested form may be a part): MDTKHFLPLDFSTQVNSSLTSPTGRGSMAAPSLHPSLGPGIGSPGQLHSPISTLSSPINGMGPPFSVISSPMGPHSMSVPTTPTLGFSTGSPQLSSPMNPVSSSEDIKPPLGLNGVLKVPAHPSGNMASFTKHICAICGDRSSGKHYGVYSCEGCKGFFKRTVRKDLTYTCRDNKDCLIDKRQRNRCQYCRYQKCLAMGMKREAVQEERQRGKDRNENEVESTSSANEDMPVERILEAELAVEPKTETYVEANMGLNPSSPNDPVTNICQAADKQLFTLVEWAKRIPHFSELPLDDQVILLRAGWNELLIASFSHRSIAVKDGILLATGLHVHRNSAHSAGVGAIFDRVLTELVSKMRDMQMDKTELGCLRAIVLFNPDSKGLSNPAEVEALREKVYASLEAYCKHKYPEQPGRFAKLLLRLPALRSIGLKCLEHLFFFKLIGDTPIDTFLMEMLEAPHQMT
Method in brief: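 Measures exogenous chimeric NR-GAL4 activity in transfected HepG2 liver cells after 24 h of dosing. Induced reporter mRNA was detected by RT-PCR with capillary electrophoresis, and gain of signal was analysed against DMSO.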

[4] = target: human Retinoid X Receptor beta (RXRb), RXRB (gene 6257) (UniProt P28702); assay: ATG_RXRb_TRANS: Attagene TRANS-FACTORIAL HepG2 Assay for human Retinoid X Receptor beta (RXRb) (AID 2283013; active means hit-call score of the fitted dose curve at least 0.9, where 1 is the maximum)
Sequence of human Retinoid X Receptor beta (RXRb), RXRB (gene 6257) (P28702 whole entry, looked up, the tested form may be a part): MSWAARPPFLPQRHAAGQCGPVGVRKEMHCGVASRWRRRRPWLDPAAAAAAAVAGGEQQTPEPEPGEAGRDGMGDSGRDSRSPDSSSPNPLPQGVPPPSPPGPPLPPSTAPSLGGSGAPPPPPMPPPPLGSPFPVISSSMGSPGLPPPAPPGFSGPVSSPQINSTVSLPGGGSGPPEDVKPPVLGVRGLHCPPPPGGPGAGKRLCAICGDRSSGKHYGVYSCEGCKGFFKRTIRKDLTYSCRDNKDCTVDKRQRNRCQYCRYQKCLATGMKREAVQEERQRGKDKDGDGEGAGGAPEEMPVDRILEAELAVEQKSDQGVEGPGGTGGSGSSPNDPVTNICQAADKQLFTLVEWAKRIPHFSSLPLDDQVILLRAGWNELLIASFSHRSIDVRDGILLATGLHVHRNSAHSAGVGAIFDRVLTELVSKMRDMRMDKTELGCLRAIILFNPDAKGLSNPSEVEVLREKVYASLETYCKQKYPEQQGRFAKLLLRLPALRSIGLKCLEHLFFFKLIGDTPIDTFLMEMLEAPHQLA
Method in brief: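 Chimeric receptor-Gal4 activity was assessed in transiently transfected human HepG2 cells after 24 h exposure. Transcripts from GAL4-UAS reporters were quantified by fluorescent RT-PCR and capillary electrophoresis, with DMSO as negative control and baseline.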

[5] = target: human Thyroid Receptor alpha (THRa1), THRA (gene 7067) (UniProt P10827); assay: ATG_THRa1_TRANS: Attagene TRANS-FACTORIAL HepG2 Assay for human Thyroid Receptor alpha (THRa1) (AID 2283014; active means hit-call score of the fitted dose curve at least 0.9, where 1 is the maximum)
Sequence of human Thyroid Receptor alpha (THRa1), THRA (gene 7067) (P10827 whole entry, looked up, the tested form may be a part): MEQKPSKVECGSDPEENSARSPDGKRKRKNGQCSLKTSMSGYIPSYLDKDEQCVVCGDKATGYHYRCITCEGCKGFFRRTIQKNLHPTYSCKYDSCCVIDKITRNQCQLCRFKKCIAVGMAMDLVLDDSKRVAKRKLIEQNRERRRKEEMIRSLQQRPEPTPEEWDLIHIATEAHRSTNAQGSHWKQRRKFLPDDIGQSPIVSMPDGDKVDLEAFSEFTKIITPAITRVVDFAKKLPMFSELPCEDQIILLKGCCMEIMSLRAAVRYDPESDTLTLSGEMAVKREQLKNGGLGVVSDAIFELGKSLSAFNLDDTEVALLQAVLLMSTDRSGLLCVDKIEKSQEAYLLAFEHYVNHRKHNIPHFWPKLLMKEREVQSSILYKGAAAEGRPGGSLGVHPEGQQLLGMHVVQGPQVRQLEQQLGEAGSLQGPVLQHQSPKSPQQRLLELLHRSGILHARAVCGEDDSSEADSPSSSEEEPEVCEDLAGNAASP
Method in brief: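 Reporter transcript induction, read by capillary electrophoresis of 6-FAM-labelled RT-PCR products, reflects activity of a transfected THRa1-Gal4 fusion in HepG2 liver cells. Cells were dosed for 24 h; activity was fitted in the positive direction against DMSO.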

[6] = read-out: E-selectin (Homo sapiens) (UniProt P16581); assay: BSK_3C_Eselectin: BioMAP Diversity Plus: 3C Assay for Eselectin Biomarker Activity (AID 2283015); conditions: primary human endothelial cells (HUVEC); actives raise or lower the signal
Method in brief: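 ELISA read-out of E-selectin on endothelial monolayers after 24 h chemical treatment. Human umbilical vein primary cells served as the system, with DMSO defining baseline activity for bidirectional fitting.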

[7] = read-out: Interleukin-1 alpha (IL1a), IL1A (gene 3552); assay: BSK_BE3C_IL1a: BioMAP Diversity Plus: BE3C Assay for Interleukin-1 alpha (IL1a) Biomarker Activity (AID 2283016); conditions: primary human bronchial epithelial cells; actives raise or lower the signal
Method in brief: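 Signal from IL-1a ELISA, taken 24 h after chemical dosing of human bronchial epithelial cells, is compared with DMSO as baseline using bidirectional curve fitting.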

[8] = read-out: Monocyte Chemoattractant Protein-1 (MCP1), CCL2 (gene 6347); assay: BSK_3C_MCP1: BioMAP Diversity Plus: 3C Assay for Monocyte Chemoattractant Protein-1 (MCP1) Biomarker Activity (AID 2283017); conditions: primary human endothelial cells (HUVEC); actives raise or lower the signal
Method in brief: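 ELISA read-out of MCP-1 from human umbilical vein endothelial cell cultures harvested 24 h post-dosing. Gain or loss of signal was fitted relative to DMSO.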

[9] = read-out: Human Leukocyte Antigen - DR isotype (HLADR), HLA-DRA (gene 3122); assay: BSK_3C_HLADR: BioMAP Diversity Plus: 3C Assay for Human Leukocyte Antigen - DR isotype (HLADR) Biomarker Activity (AID 2283019); conditions: primary human endothelial cells (HUVEC); actives raise or lower the signal
Method in brief: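 ELISA readout of surface HLA-DR on human umbilical vein endothelium, taken 24 h after chemical treatment. Gain- and loss-of-signal were both fitted relative to DMSO.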

[10] = read-out: Interleukin-8 (IL8), CXCL8 (gene 3576); assay: BSK_3C_IL8: BioMAP Diversity Plus: 3C Assay for Interleukin-8 (IL8) Biomarker Activity (AID 2283020); conditions: primary human endothelial cells (HUVEC); actives raise or lower the signal
Method in brief: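 Endothelial primary cells of human umbilical vein origin are dosed with chemical; after 24 h the IL-8 biomarker is measured by ELISA, and concentration–response is fitted in both directions versus DMSO.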

[11] = read-out: Monokine induced gamma interferon (MIG), CXCL9 (gene 4283); assay: BSK_3C_MIG: BioMAP Diversity Plus: 3C Assay for Monokine induced gamma interferon (MIG) Biomarker Activity (AID 2283021); conditions: primary human endothelial cells (HUVEC); actives raise or lower the signal;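 on AC50: MIG protein level measured by immunoassay in the treated endothelial cultures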
Method in brief: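 Endothelial primary cells (human umbilical vein) are dosed with test chemical in the 3C system. MIG levels are measured by ELISA at 24 h and fitted in both directions relative to DMSO.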

[12] = BSK_3C_SRB: Viability Assessment in the BioMAP Diversity Plus: 3C Assay (AID 2283023); conditions: primary human endothelial cells (HUVEC);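 further: fitted both ways against DMSO so a hit may be signal rise or drop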
Method in brief: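 Absorbance at 560 nm of sulforhodamine B-stained (0.1%) total protein served as a cytotoxicity readout in human umbilical vein endothelial cells, 24 h after chemical treatment. Signal was fitted bidirectionally relative to DMSO.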

[13] = read-out: Matrix Metallopeptidase 1 (MMP1), MMP1 (gene 4312); assay: BSK_BE3C_MMP1: BioMAP Diversity Plus: BE3C Assay for Matrix Metallopeptidase 1 (MMP1) Biomarker Activity (AID 2283024); conditions: primary human bronchial epithelial cells; actives raise or lower the signal
Method in brief: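 MMP1 signal, measured by ELISA after a 24 h chemical exposure of human primary bronchial epithelial cells, is analysed with bidirectional fitting using DMSO as negative control.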

[14] = BSK_3C_Vis: BioMAP Diversity Plus: 3C Assay for Morphology Visualization (AID 2283025); conditions: primary human endothelial cells (HUVEC);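 further: fitted both ways so gain or loss versus DMSO counts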
Method in brief: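 Morphology read by light microscopy serves as a background control for the multiplexed 3C assay in human umbilical vein endothelial cells, taken 24 h after dosing, with DMSO as the negative control and bidirectional curve fitting.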

[15] = read-out: Pselectin, SELP (gene 6403); assay: BSK_4H_Pselectin: BioMAP Diversity Plus: 4H Assay for Pselectin Biomarker Activity (AID 2283026); conditions: primary human endothelial cells (HUVEC); actives raise or lower the signal
Method in brief: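 Endothelial primary cells (human umbilical vein) are dosed, incubated 24 h, and assayed for surface P-selectin by ELISA; responses in either direction are fitted relative to the DMSO negative control.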

[16] = BSK_4H_SRB: Viability Assessment in the BioMAP Diversity Plus: 4H Assay (AID 2283027); conditions: primary human endothelial cells (HUVEC);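 further: cells exposed to compound for 24 h before staining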;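 on AC50: curves fitted both ways versus DMSO so AC50 may be loss or gain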
Method in brief: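 Cytotoxicity read-out in primary human endothelial cells: after 24 h compound exposure, cells were TCA-fixed (10%), stained with 0.1% SRB and absorbance taken at 560 nm. Values fitted in both directions relative to DMSO.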

[17] = BSK_BE3C_SRB: Viability Assessment in the BioMAP Diversity Plus: BE3C Assay (AID 2283028); conditions: primary human bronchial epithelial cells;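 on AC50: fitted both ways so AC50 may mark signal gain or loss versus DMSO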
Method in brief: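 Cells (human bronchial epithelial, primary) are treated with chemicals, and after 24 h the parallel cultures are fixed in 10% TCA. These are then stained with 0.1% SRB and read at 560 nm. Gain or loss of signal is fitted relative to DMSO.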

[18] = read-out: Thrombomodulin, THBD (gene 7056); assay: BSK_3C_Thrombomodulin: BioMAP Diversity Plus: 3C Assay for Thrombomodulin Biomarker Activity (AID 2283029); conditions: primary human endothelial cells (HUVEC); actives raise or lower the signal
Method in brief: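 Endothelial cells from umbilical vein are dosed with test chemical and incubated 24 h. Thrombomodulin is then quantified by ELISA, with DMSO serving as negative control and activity baseline.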

[19] = target: human Vitamin D Receptor (VDR), VDR (gene 7421) (UniProt P11473); assay: ATG_VDR_TRANS: Attagene TRANS-FACTORIAL HepG2 Assay for human Vitamin D Receptor (VDR) (AID 2283022; active means hit-call score of the fitted dose curve at least 0.9, where 1 is the maximum)
Sequence of human Vitamin D Receptor (VDR), VDR (gene 7421) (P11473 whole entry, looked up, the tested form may be a part): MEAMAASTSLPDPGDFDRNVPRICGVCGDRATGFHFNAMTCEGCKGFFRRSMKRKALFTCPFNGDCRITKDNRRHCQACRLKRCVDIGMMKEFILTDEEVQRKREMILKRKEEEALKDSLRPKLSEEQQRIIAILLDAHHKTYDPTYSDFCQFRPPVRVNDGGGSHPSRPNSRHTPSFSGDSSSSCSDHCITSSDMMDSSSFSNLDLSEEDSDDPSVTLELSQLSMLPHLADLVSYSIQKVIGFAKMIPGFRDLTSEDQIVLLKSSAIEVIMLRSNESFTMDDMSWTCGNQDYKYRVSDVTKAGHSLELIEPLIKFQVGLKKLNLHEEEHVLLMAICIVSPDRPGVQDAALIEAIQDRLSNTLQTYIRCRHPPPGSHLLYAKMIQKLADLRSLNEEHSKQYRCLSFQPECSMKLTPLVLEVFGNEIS
Method in brief: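 Steps: transfect HepG2 with GAL4-UAS-driven reporter constructs; dose compounds 24 h; isolate RNA, reverse-transcribe, PCR-amplify with 6-FAM-labelled primer extension and HpaI digestion; quantify fragments by capillary electrophoresis relative to DMSO.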

[20] = read-out: Monocyte Chemoattractant Protein-1 (MCP1), CCL2 (gene 6347); assay: BSK_4H_MCP1: BioMAP Diversity Plus: 4H Assay for Monocyte Chemoattractant Protein-1 (MCP1) Biomarker Activity (AID 2283018); conditions: primary human endothelial cells (HUVEC); actives raise or lower the signal
Method in brief: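 Endothelial cells from umbilical vein were treated with test chemical, then after 24 h MCP-1 levels were quantified by ELISA; endpoint values came from bidirectional fitting with DMSO as baseline of activity.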

Measured: AC50

Sequence of E-selectin (Homo sapiens) (P16581 whole entry, looked up): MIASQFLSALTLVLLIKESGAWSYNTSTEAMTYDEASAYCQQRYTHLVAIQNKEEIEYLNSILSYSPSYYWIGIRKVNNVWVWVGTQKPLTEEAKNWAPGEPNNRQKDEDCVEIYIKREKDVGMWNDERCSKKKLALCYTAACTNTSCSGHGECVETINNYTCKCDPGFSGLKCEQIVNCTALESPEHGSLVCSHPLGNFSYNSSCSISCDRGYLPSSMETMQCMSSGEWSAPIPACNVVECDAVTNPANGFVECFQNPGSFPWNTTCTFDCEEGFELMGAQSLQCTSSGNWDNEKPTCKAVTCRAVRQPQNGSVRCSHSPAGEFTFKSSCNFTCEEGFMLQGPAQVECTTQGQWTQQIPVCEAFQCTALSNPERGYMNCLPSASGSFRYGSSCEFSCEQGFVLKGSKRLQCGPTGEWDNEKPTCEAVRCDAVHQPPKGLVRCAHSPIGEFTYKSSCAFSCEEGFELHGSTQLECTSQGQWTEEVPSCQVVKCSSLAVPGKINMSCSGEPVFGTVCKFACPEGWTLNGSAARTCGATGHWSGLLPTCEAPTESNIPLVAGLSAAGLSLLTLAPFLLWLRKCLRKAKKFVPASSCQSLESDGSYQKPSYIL

CCCCOC(=O)c1ccccc1C(=O)O
active: [14] 0.28 µM
not listed: [19] | [20]
inactive: all other assays above

COP(=O)(NC(C)=O)SC (configuration not stated)
active: [12] 5.17 µM
not listed: [20]
inactive: all other assays above

CN1COCN(Cc2cnc(Cl)s2)C1=N[N+](=O)[O-]
not listed: [1] | [20]
inactive: all other assays above

CC[C@H](C)[C@H]1O[C@]2(C=C[C@@H]1C)C[C@@H]1C[C@@H](C/C=C(\C)[C@@H](O[C@H]3C[C@H](OC)[C@@H](O[C@H]4C[C@H](OC)[C@@H](NC)[C@H](C)O4)[C@H](C)O3)[C@@H](C)/C=C/C=C3\CO[C@@H]4[C@H](O)C(C)=C[C@@H](C(=O)O1)[C@]34O)O2
inactive: [1] | [2] | [3] | [19]
active: [6] 8.63 µM | [7] 7.71 µM | [8] 3.66 µM | [20] 2.88 µM | [9] 3.38 µM | [10] 6.22 µM | [11] 9.14 µM | [12] 2.43 µM | [13] 11.9 µM | [14] 1.61 µM | [15] 1.77 µM | [16] 5.17 µM | [17] 2.87 µM | [18] 1.88 µM

CCOP(=O)(SC(C)CC)N1CCSC1=O (configuration not stated)
not listed: [2] | [3] | [4] | [5] | [20]
inactive: all other assays above

Nc1c(Cl)cc([N+](=O)[O-])cc1Cl
active: [9] 28.8 µM
not listed: [1]
inactive: all other assays above

Source: PubChem BioAssay (EPA / NIEHS)
